Laboratory results: PubChem BioAssay AID1159580 (chemical genetic matrix, 2015)
Values joined by “and” are separate entries in the source; they are usually repeats but may differ in a detail not shown here. Identical values can stand only once. The whole screen tested about 5,500 compounds, of which about 2,000 (36%) were called active. Roughly 18% stayed inconclusive and do not appear here. Cut-off read from the data, not from the text of the source: active = normalized growth mostly below about 0.91 (no sharp cut-off); inconclusive = no clear call, values can overlap the other calls; inactive = mostly above about 0.92. Some of the results follow.

Experiment: chemical genetic growth profiling, strain panel (AID 1159580);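 note: tested at 20 µM; growth read once vehicle control cultures reached saturation at 30 °C; 1 = growth at the plate median or of vehicle wells; lower values mean less growth of the strain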
Settings: S. cerevisiae deletion strains, growth OD

Measured: normalized growth

COc1cc(/C=C/C(=O)O)cc(OC)c1OC
inactive: locus YAL021C, strain ccr4, stronger effect = lower value 0.979 | locus YAL026C, strain drs2, stronger effect = lower value 0.999 | locus YAL030W, strain snc1, stronger effect = lower value 0.988 | locus YBL061C, strain skt5, stronger effect = lower value 0.993 | locus YBR009C, strain hhf1, stronger effect = lower value 1.02 | locus YBR021W, strain FUR4, stronger effect = lower value 0.998 | locus YBR023C, strain chs3, stronger effect = lower value 0.993 | locus YBR171W, strain sec66, stronger effect = lower value 1 | locus YBR229C, strain ROT2, stronger effect = lower value 1.01 | locus YBR231C, strain swc5, stronger effect = lower value 0.941 | locus YBR279W, strain paf1, stronger effect = lower value 0.973 | locus YCL011C, strain gbp2, stronger effect = lower value 0.99 | locus YCL016C, strain dcc1, stronger effect = lower value 0.994 | locus YCL029C, strain bik1, stronger effect = lower value 1.01 | locus YCL061C, strain MRC1, stronger effect = lower value 1 | locus YCL069W, strain vba3, stronger effect = lower value 0.992 | locus YCR088W, strain abp1, stronger effect = lower value 0.989 | locus YDL005C, strain med2, stronger effect = lower value 0.979 | locus YDL035C, strain GPR1, stronger effect = lower value 1.01 | locus YDL040C, strain nat1, stronger effect = lower value 0.99 | locus YDL074C, strain BRE1, stronger effect = lower value 1.02 | locus YDL101C, strain DUN1, stronger effect = lower value 1.01 | locus YDL134C, strain PPH21, stronger effect = lower value 1.02 | locus YDL185W, strain tfp1, stronger effect = lower value 1.01 | locus YDL192W, strain arf1, stronger effect = lower value 1.01 | locus YDR001C, strain nth1, stronger effect = lower value 0.985 | locus YDR069C, strain doa4, stronger effect = lower value 0.991 | locus YDR101C, strain arx1, stronger effect = lower value 1.01 | locus YDR137W, strain rgp1, stronger effect = lower value 1 | locus YDR159W, strain sac3, stronger effect = lower value 0.986 | locus YDR162C, strain NBP2, stronger effect = lower value 1.03 | locus YDR195W, strain ref2 0.99 | locus YDR297W, strain sur2, stronger effect = lower value 1 | locus YDR318W, strain mcm21, stronger effect = lower value 1.01 | locus YDR334W, strain swr1, stronger effect = lower value 0.987 | locus YDR335W, strain msn5, stronger effect = lower value 0.987 | locus YDR388W, stronger effect = lower value 1.01 | locus YDR392W, strain spt3, stronger effect = lower value 0.946 | locus YDR502C, strain sam2, stronger effect = lower value 0.991 | locus YEL003W, strain gim4, stronger effect = lower value 0.994 | locus YEL037C, strain rad23, stronger effect = lower value 0.984 | locus YEL061C, strain CIN8 (second series), stronger effect = lower value 0.99 | locus YEL061C, strain CIN8, stronger effect = lower value 1.01 | locus YER015W, strain faa2, stronger effect = lower value 0.975 | locus YER016W, strain bim1, stronger effect = lower value 0.99 | locus YER110C, stronger effect = lower value 1.03 | locus YER111C, strain swi4, stronger effect = lower value 0.984 | locus YER155C, strain BEM2 (second series), stronger effect = lower value 1.01 | locus YER155C, strain BEM2, stronger effect = lower value 1.01 | locus YER167W, strain BCK2, stronger effect = lower value 1.01 | locus YFR010W, strain ubp6, stronger effect = lower value 0.988 | locus YGL078C, strain dbp3, stronger effect = lower value 1.02 | locus YGL086W, strain mad1, stronger effect = lower value 0.997 | locus YGL167C, strain pmr1, stronger effect = lower value 0.982 | locus YGL173C, strain kem1, stronger effect = lower value 0.985 | locus YGL227W, strain vid30, stronger effect = lower value 0.997 | locus YGL240W, strain doc1, stronger effect = lower value 1 | locus YGL248W, strain PDE1, stronger effect = lower value 1.02 | locus YGL253W, strain hxk2, stronger effect = lower value 0.993 | locus YGR078C, strain PAC10, stronger effect = lower value 1.01 | locus YGR135W, strain pre9, stronger effect = lower value 1.02 | locus YGR252W, strain gcn5, stronger effect = lower value 1.02 | locus YHR013C, strain ard1, stronger effect = lower value 0.967 | locus YHR027C, strain rpn1, stronger effect = lower value 1 | locus YHR030C, strain SLT2, stronger effect = lower value 1 and 1.01 | locus YHR079C, strain IRE1 (second series), stronger effect = lower value 1.03 | locus YHR079C, strain IRE1, stronger effect = lower value 1 | locus YHR094C, strain hxt1, stronger effect = lower value 1.02 | locus YHR129C, strain ARP1, stronger effect = lower value 1.01 | locus YHR142W, strain chs7, stronger effect = lower value 0.986 | locus YHR200W, strain rpn10, stronger effect = lower value 1.02 | locus YIL066C, strain RNR3, stronger effect = lower value 1.01 | locus YIL073C, strain SPO22, stronger effect = lower value 1.08 | locus YIL125W, strain kgd1, stronger effect = lower value 1.01 | locus YIR030C, strain dcg1, stronger effect = lower value 1.02 | locus YJL092W, strain hpr5, stronger effect = lower value 0.991 | locus YJL095W, strain BCK1 (second series), stronger effect = lower value 0.994 | locus YJL095W, strain BCK1, stronger effect = lower value 1.01 and 1.03 | locus YJL115W, strain asf1, stronger effect = lower value 0.976 | locus YJL129C, strain trk1, stronger effect = lower value 0.971 | locus YJL134W, strain LCB3, stronger effect = lower value 1 | locus YJL154C, strain vps35, stronger effect = lower value 0.992 | locus YJL164C, strain tpk1, stronger effect = lower value 0.987 | locus YJL166W, strain qcr8, stronger effect = lower value 0.994 | locus YJL168C, strain set2, stronger effect = lower value 1.01 | locus YJL187C, strain SWE1 (second series), stronger effect = lower value 1.01 | locus YJL187C, strain SWE1, stronger effect = lower value 0.991
